# Screens deposited in PubChem BioAssay by Columbia University Molecular Screening Center.
# Only some compounds are listed: those with a hit (about 1.2% of all), similar ones and a draw of the others.
# cytoskel mod = alters cytoskeleton assembly in HUVEC cells | HUVEC TNFa F-actin phalloidin imaging, high content | inhibition, % at 2 µM | 0.18% of 91,000 active;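 active = inhibition above the batch mean plus 3 SD and confirmed as a hit by visual image inspection, cut at about 30% in these data, passing the limit was not always enough; inconclusive = above the inhibition threshold but rejected on visual inspection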
# VCAM1 TNFa inh = reduces TNF alpha induced VCAM1 expression in HUVEC | inhibition, % at 2 µM | 0.48% of 95,000 active | HUVEC TNFa-induced VCAM-1 immunofluorescence, high-content imaging;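 active = inhibition above the batch mean plus 3 SD, with images confirmed as a hit by eye, cut at about 37% in these data; inconclusive = inhibition above that limit but hit not confirmed in images; inactive = inhibition not above that limit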;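 note: 0% = TNF-stimulated DMSO wells and 100% = unstimulated control wells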
# E-sel TNF inh = TNF alpha driven E-selectin expression inhibition. 0.71% of 120,000 active. HUVEC TNFa-induced E-selectin immunofluorescence, high content. inhibition, % at 2 µM. AID 1246;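 active = inhibition above the batch mean plus 3 SD, and confirmed as a hit on visual image review, cut at about 43% in these data; inconclusive = passes the inhibition cutoff but fails visual image review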;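 note: 0% = TNF-stimulated DMSO wells and 100% = unstimulated control wells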
# TNFa cytotox = HUVEC cytotoxicity counter-screen, TNF alpha stimulated | HUVEC TNFalpha-stimulated, Hoechst cell count, imaging | 0.17% of 93,000 active | cell count reduction, % at 2 µM;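 active = cell count reduction exceeding the screen mean by over 5 SD, scaled to untreated wells per plate, cut at about 78% in these data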;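 note: cells counted after 24 h of TNF alpha exposure following the 1 h pretreatment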
# * marks the source's active call; other numbers are inactive results; u = inconclusive; x = no result given.
SMILES,cytoskel mod,VCAM1 TNFa inh,E-sel TNF inh,TNFa cytotox
CCCCn1c(O)c(C(C)=NCCN2CCCCC2)c(=O)[nH]c1=O,10,8,x,-12
CN1/C(=C\C=C\C2=[N+](C)c3ccc4ccccc4c3C2(C)C)C(C)(C)c2ccccc21,14,84*,7,28
O=C1C(=O)c2cccc3cccc1c23,x,x,4,x
CN1CC=C2C(C#N)=C(N)C(C#N)(C#N)C(c3ccncc3)C2C1 (stereo unspecified),8,-5,-30,-19
COC(=O)CC1=C(C(=O)OC)C2(C(=O)Nc3c(C)cccc32)C(C#N)=C(N)O1 (stereo unspecified),40,6,x,-24
O=C(c1cc2ccccn2n1)N1CCC2(CC1)OCCO2,-32,-3,x,4
O=C(Cc1ccccc1)N1CCN(CC2CC=CCC2)CC1 (stereo unspecified),x,x,6,x
C=CCOC(=O)C1=C(C)OC(N)=C(C#N)C12C(=O)N(CN1CCOCC1)c1ccccc12 (stereo unspecified),-48,88*,x,91*
CCOC(=O)C1=C(C)OC(N)=C(C#N)C12C(=O)N(C)c1ccccc12 (stereo unspecified),5,10,9,-4
CSc1ccc(CNC2CN3CCC2CC3)cc1 (stereo unspecified),-17,93*,-3,86*
O=C(c1cc([N+](=O)[O-])ccc1N1CCNCC1)N1CCOCC1,x,x,4,x
CC(=NCCCO)c1c(O)n(Cc2ccccc2)c(=O)[nH]c1=O,39,94*,-26,x
COC(=O)C1CN(C#N)N(c2ccc(Cl)cc2)C12c1ccccc1-c1ccccc12 (stereo unspecified),u,x,63*,x
CC1CCC/C=C/C2CC(O)CC2C(O)/C=C/C(=O)O1 (stereo unspecified),13,94*,98*,87*
O=C(c1ccc2c(c1)ncn2C1CCCCC1)N1CCC2(CC1)OCCO2,-27,92*,x,80*
CN1/C(=C\C=Nc2ccccc2)C(C)(C)c2ccccc21,10,12,-20,-8
O=C(CNS(=O)(=O)c1cccs1)N1CCC2(CC1)OCCO2,-14,0,-15,-4
CCC(=NCc1cccnc1)c1c(O)n(C2CCCCC2)c(=O)[nH]c1=O,28,9,-5,-8
CC(=O)Nc1ccc(OCCF)cc1,x,x,100*,x
C[C@H]1CCC[C@@H](O)CCC/C=C/c2cc(O)cc(O)c2C(=O)O1,-9,-80,-4,-47
O=C1C(=O)c2ccccc2-c2ccccc21,18,84*,-26,41
CCN(CC)CCOC(=O)c1ccc(N=Cc2c(O)[nH]c(=O)[nH]c2=O)cc1,-17,16,51*,5
Cc1nc2ccccc2c(=O)n1-n1cnnc1,27,-8,11,-13
CN(C)C(=O)Oc1c(Cl)cc(Cl)c2cccnc12,x,x,74*,x
COc1ccc(Oc2cc(NC(=O)c3nn(C)cc3[N+](=O)[O-])cc([N+](=O)[O-])c2)cc1,24,90*,90*,39
Cn1c(O)c(C(=N)COc2cccc(Cl)c2)c(=O)n(C)c1=O,20,5,65*,-13
